Screening results as filed in PubChem BioAssay.
In the library only some 0.45% were active in any assay of this set; here they are far more common.
BCR signal inh: blocks chronic active B-cell receptor signaling. AID 493014. ABC-DLBCL IkBa-CBG/CBR reporter, luminescence ratio, 4 h. hit rate 0.05% among 340,000. Potency, µM (doses to about 46.1 µM), without a hit: at the highest dose activity change, negative = inhibition, actives largely listed as inhibitors; active = well fitted inhibition curve with a large enough effect in the signal ratio, with a control signal flat, not every such curve was filed as active; inconclusive = small, poorly fitted or top-dose-only effect, or effect the other way, or a change in a side signal; the % refers to the signal ratio;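 also: plate controls were basal doxycycline-induced cells for no effect and cells given 10 µM MG132 for full effect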
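Compounds up to 46 uM were incubated four hours with TMD8 cells whose green CBG68 luciferase is fused to IkappaBalpha; red CBR luminescence normalised the signal, and concentration-effect curves were fitted to fusion, red and ratio data.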
B2AR arrestin: beta2AR (human) beta-arrestin recruitment activity. beta-arrestin recruitment to beta2AR, cell-based reporter. Potency, µM (highest dose often 46.1 µM), for the others: at the top dose activation, actives largely listed as activators. hit rate 0.02% among 330,000. P07550;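 also: 0% = DMSO controls and full agonism = EC100 isoproterenol or metaproterenol; nearly all actives have a fitted effect of over 65% in size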
FEN1 inh-1: human FEN1 inhibition; P39748; Recombinant FEN1 flap cleavage, fluorescence, 15 min; Potency, µM (highest dose often 114 µM), for the others: at the top dose activity change, negative = inhibition, most hits filed as inhibitors; hit rate 0.35% among 390,000; AID 588795; also: % is scaled to controls: 0 for no effect and ±100 for the full control effect; nearly all actives have a fitted effect of over 65% in size
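FEN1 at 10 nM, compound pretreatment for 15 min (room temperature), 50 nM final substrate to initiate; endpoint reads at 0 and 15 min; DMSO-only plates used as vehicle background.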
Apoferritin bind: binds horse apoferritin like a general anesthetic; apoferritin/1-aminoanthracene competitive binding, fluorescence; AID 485281; Potency, µM (highest dose often 77.5 µM), inactives show at the highest dose activity change, negative = displacement, hits mostly inhibitors; hit rate 0.074% among 350,000; P02791; also: % is scaled to controls: 0 for no effect and ±100 for the full control effect; nearly all actives have a fitted effect of over 20% in size
Target sequence (P02791 2-175 limits assumed): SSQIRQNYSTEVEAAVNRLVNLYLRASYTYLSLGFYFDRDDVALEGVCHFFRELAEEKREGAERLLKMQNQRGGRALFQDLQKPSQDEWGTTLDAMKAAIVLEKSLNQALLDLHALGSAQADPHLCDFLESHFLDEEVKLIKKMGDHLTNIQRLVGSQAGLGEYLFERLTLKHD
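10 uM apoferritin + 50% sat. 1-AMA, PBS; cpd 10 min RT; Ex380/Em535 endpoint; normalized to free probe vs complex; 4-param Hill fit; propofol titration as pos. ctrl.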
Tb PGK inh: inhibitors of T. brucei phosphoglycerate kinase. P07378. PGK/GAPDH coupled, Kinase-Glo luminescence, 60 min. Potency, µM (series often up to 57.5 µM), for inactives: at the highest dose activity change, negative = inhibition, most hits filed as inhibitors. hit rate 0.043% among 380,000; also: % is scaled to controls: 0 for no effect and ±100 for the full control effect; nearly all actives have a fitted effect of over 60% in size
Target sequence (P07378 whole entry, looked up): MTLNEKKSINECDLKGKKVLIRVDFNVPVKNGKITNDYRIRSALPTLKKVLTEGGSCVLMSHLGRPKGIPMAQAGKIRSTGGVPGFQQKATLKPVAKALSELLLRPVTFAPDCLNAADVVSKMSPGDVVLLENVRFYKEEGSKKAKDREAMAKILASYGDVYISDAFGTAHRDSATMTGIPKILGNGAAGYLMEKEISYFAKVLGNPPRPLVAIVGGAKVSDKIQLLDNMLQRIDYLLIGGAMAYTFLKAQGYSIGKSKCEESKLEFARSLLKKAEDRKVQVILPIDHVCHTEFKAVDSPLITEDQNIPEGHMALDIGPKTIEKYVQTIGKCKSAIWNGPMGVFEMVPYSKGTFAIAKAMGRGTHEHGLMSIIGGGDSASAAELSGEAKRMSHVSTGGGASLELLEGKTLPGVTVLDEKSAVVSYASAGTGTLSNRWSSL
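Recombinant glycosomal PGK reaction used 1,3-bisphosphoglycerate generated in-well by GAPDH (100nM final) in 100mM TEA pH 7.6, 5mM MgCl2, 0.01% Tween-20. After 60 minutes at room temperature, ATP was read by Kinase-Glo Plus luminescence end-point.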
Pin1 inhibitor: human Pin1 inhibition; Q13526; Pin1 FP peptide displacement, HiFluor488, 10 min; Potency, µM (top dose mostly 115 µM), inactives show at the top dose activity, negative = inhibition, actives largely listed as inhibitors; hit rate 0.009% among 390,000; AID 504891; active = well fitted inhibition curve with a large enough effect in the polarisation, with a control signal flat, not every such curve was filed as active; inconclusive = small, poorly fitted or top-dose-only effect, or effect the other way, or a change in a side signal; inactive = no such curve, though single readings can be large or run the other way; the % refers to the polarisation; also: % is scaled to controls: 0 for no effect and ±100 for the full control effect
Target sequence (Q13526 whole entry, looked up): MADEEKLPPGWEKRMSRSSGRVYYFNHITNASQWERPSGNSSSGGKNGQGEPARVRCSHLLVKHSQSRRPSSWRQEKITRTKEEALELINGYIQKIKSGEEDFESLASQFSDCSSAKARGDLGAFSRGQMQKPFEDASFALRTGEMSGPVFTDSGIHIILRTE
FEN1 inh-2: FEN1 inhibition, cherry-pick retest. hit rate 79% among 880. FEN1 flap cleavage, TAMRA/BHQ2 fluorogenic DNA substrate. Potency, µM, most hits filed as inhibitors. AID 720498. shares compounds with FEN1 inh-1; also: nearly all actives have a fitted effect of over 60% in size
Numbers without * were called inactive; i = inactive; ? = inconclusive; · = not tested or not shown; [ ] = dose if it differs, or a comment. Unless noted, calls follow the shape of the dose curve; as a rule, active = well fitted curve in the direction sought with a large enough effect; inconclusive = small, poorly fitted or top-dose-only effect, or another doubt; inactive = no such curve, though single readings can be large; an effect the other way counts as inactive or inconclusive. Potency is read from the fitted curve at half-maximal effect.

SMILES	BCR signal inh	B2AR arrestin	FEN1 inh-1	Apoferritin bind	Tb PGK inh	Pin1 inhibitor	FEN1 inh-2
COc1ccc(OCC2CC3C(CCC(C)C3c3ccc(Br)cc3)C(=O)O2)cc1 (stereo not given)	·	·	·	-14.5%[15.3 µM]	·	·	·
O=C(Nc1ncccc1O)c1c(O)c2ccccc2[nH]c1=O	-18.2%	3.4%	?	-1.5%	5.1%	?	?
CCN(CC)CCn1c2ccccc2c2cnc(N)c(C#N)c21	?	-0.1%	?	-8.7%	12.3%	3.0%	21.3*
CN1CCN(c2cccc(Nc3nn4c(=O)c5ccc(Br)cc5nc4s3)c2)CC1	·	·	·	·	·	2.5%	·
c1coc(CNc2nc(-c3cccs3)nc3ccccc23)c1	·	·	·	·	·	-2.1%	·
CCc1nnc(N/N=C/c2c(Cl)cccc2Cl)n1N	?	-0.2%	7.2%	-10.8%	-7.7%	-5.2%	?
NC(=O)c1ccnc2c(O)cccc12	?	-0.9%	14.7%	·	7.3%	-2.0%	·
O=[N+]([O-])c1ccc2c([N+](=O)[O-])ccc3c2c1CC3	·	·	·	·	-15.7%	·	?
O=C1CCCC2=C1C(c1ccco1)Nc1ccc3ccccc3c12 (stereo not given)	0.2%	0.4%	50.1µM*	42.9%	?	·	75.7*
N#CN1CCC(NS(=O)(=O)c2ccc(F)cc2)CC1	·	·	·	·	·	-0.7%	·
CC1=NN(c2cccc(C(=O)O)c2)C(=O)/C1=C\C=C\c1ccco1	?	0.3%	22.4µM*	-14.9%	3.98µM*	·	23.9*
NC(=O)c1ccc2c(=O)c(O)c(-c3cc(Cl)c(N)c(Cl)c3)[nH]c2c1	16.5%	0.3%	56.2µM*	28.4%	i	?	37.9*
CN(C)c1ccc(/C=C/c2ccnc3c(Cl)cccc23)cc1	·	·	-21.3%	·	·	·	·
CN(C)c1ccc2nc3c(=O)[nH]c(=O)nc-3n(CC(O)C(O)C(O)CO)c2c1 (stereo not given)	?	-0.3%	44.7µM*	2.7%	?	?	33.8*
COc1ccccc1N1C(=N)S/C(=C\c2ccc(-c3ccccc3C(=O)O)o2)C1=O	?	-1.3%	44.7µM*	-14.1%	-16.7%	?	?
CN(C)c1cccc(-c2nc(N3CCC(C(N)=O)CC3)ncc2F)c1	·	·	·	·	·	-2.3%	·
CN(C)C=Nc1ccc2nc3c(cc2c1)[nH]c1ccccc13	2.6%	0.5%	?	200.8%	·	9.4%	30.1*
COc1ccccc1Nc1nc(NCCCN(C)C)nc(N)c1[N+](=O)[O-]	?	0.0%	56.2µM*	-0.1%	5.3%	-1.3%	60.1*
COc1cccc(CNC(=O)Cn2nc(-c3ccc(C)cc3)ccc2=O)c1	-4.6%	·	-3.2%	?	-5.3%	-0.9%	·
CSC1SCC2C(=O)N(C)C(C(C)C)C(=O)OCC(NC(=O)c3cnc4ccccc4n3)C(=O)NC(C)C(=O)N(C)C1C(=O)N(C)C(C(C)C)C(=O)OCC(NC(=O)c1cnc3ccccc3n1)C(=O)NC(C)C(=O)N2C (stereo not given)	·	·	0.562µM*	·	-7.5%	?	0.601*
O=C(O)CSc1cc(NS(=O)(=O)c2ccc(Cl)cc2)c2ccccc2c1O	?	-0.7%	35.5µM*	-0.2%	-1.3%	?	75.7*
Cc1cc(NC(=O)Cc2cccs2)no1	0.1%	-0.2%	56.2µM*	-1.0%	?	?	?
Cc1ccc(S(=O)(=O)/N=C(/NC(=S)Nc2ccccc2)c2ccccc2)cc1	?	2.6%	-16.8%	-6.0%	-5.5%	-6.8%	·
O=S(=O)(Nc1nccs1)c1ccc(Nc2nnc(-c3ccccc3)c3ccccc23)cc1	-10.2%	0.0%	89.1µM*	-3.3%	-4.4%	74.2%	?
Cc1cccc2cc(C(c3nnnn3C(C)(C)C)N(Cc3ccco3)CC3CCCO3)c(=O)[nH]c12 (stereo not given)	-0.6%	-0.8%	?	?	?	-9.9%	26.9*
SMILES	BCR signal inh	B2AR arrestin	FEN1 inh-1	Apoferritin bind	Tb PGK inh	Pin1 inhibitor	FEN1 inh-2
COc1cc2[nH]c3c(N4CCN(c5ccccn5)CC4)ncnc3c2cc1OC	?	-0.2%	28.2µM*	-2.1%	0.9%	-5.3%	23.9*
COc1ccccc1Nc1ccc2c(O)cc(S(=O)(=O)O)cc2c1	·	·	22.4µM*	·	22.4µM*	21.3µM*	67.5*
CC(C)(C)c1ccc(Nc2nc(C#N)nc(NC3CCCC3)n2)cc1	·	·	·	·	·	0.0%	·
COc1ccc2occ(C(=O)c3ccc(N)cc3)c2c1	?	-0.5%	8.5%	-19.4%	2.1%	-5.1%	·
CCN(CC)c1ccc(C=C2SC(=S)NC2=O)cc1	·	·	-28.9%	·	-4.4%	?	?
Cc1cccc(C(=O)NCC(=O)OC(C(=O)Nc2cc(C(F)(F)F)ccc2Cl)c2ccccc2)c1 (stereo not given)	·	·	·	·	·	0.2%	·
CCCCCCCCCCCC[n+]1ccc(/C=C/c2c[nH]c3ccccc23)c2ccccc21	·	·	-31.0%	·	·	·	·
CN(Cc1nccs1)c1ncnc2ccc(-c3ccc4c(c3)OCO4)cc12	·	·	·	·	·	-0.8%	·
Cc1ccc(Cl)cc1NS(=O)(=O)c1cc2c(cc1Cl)CCC(=O)N2	·	·	·	·	·	7.8%	·
Cc1cc(C)nc(N/N=C/c2sccc2C)n1	?	0.6%	-4.5%	-4.1%	1.6%	-3.1%	·
CCn1cc(C(=O)O)c(=O)c2cc(F)c(N/N=C/c3ccccc3)cc21	?	1.9%	?	13.6%	i	0.0%	37.9*
C[C@@H]1O[C@@H](Oc2c(-c3cc(O)c(O)c(O)c3)oc3cc(O)cc(O)c3c2=O)[C@H](O)[C@H](O)[C@H]1O	-1.4%	0.3%	2.24µM*	-7.9%	-29.9%	?	3.01*
CN(C)C=Nc1ncc2c3ccccc3n(CCN(C)C)c2c1C#N	?	-0.1%	?	-18.2%	8.3%	-2.1%	·
COCCn1c(C)cc(C(=O)COC(=O)c2ccc([N+](=O)[O-])o2)c1C	7.4%	-0.5%	?	-9.6%	-7.6%	-1.7%	15.1*
O=C1C=C(NCCc2cc(Br)c(O)c(Br)c2)C(=O)c2ncccc21	·	·	44.7µM*	·	-20.1%	?	60.1*
Nn1c(SCC(=O)Nc2ccc3c(c2)OCO3)nnc1C1CC1	?	-0.1%	-0.8%	-5.1%	1.2%	-12.7%	·
O=S(=O)(O)c1cc(O)c2cc(Nc3ccccc3)ccc2c1	·	·	50.1µM*	·	?	?	84.9*
